PubChem BioAssay (Tox21)
Several values for one entry are separate records, joined by “and”; a condition that tells them apart may be missing. Equal values may be shown once. Inconclusive results are not listed. Some structures have more than one record in an assay (separate samples or runs), and their calls can disagree. Activity calls are given as the source filed them. Unless noted, calls follow the shape of the dose curve; as a rule, active = well fitted curve in the direction sought with a large enough effect in the repeat runs; inconclusive = weak or mixed curves; inactive = no such curve, though single readings can be large; an effect the other way counts as inactive or inconclusive.

Key:
[1] = qHTS assay to identify small molecule agonists of the hypoxia (HIF-1) signaling pathway - cell viability counter screen (AID 1224844; calls by dose curve; also: nearly all actives have a fitted effect of over 50% in size)
How it was run: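 Cytotoxicity measured by CellTiter-Glo ATP luminescence in the wells also read for beta-lactamase signal. Cells were HRE-bla ME-180 (2,000/well, 0.5% dialyzed FBS), exposed to compounds for 17 h at 37C.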

[2] = qHTS assay to identify small molecule agonists of H2AX (AID 1224845; active = well fitted activation curve with a large enough effect in the signal ratio in the repeat runs, not every such curve was filed as active; the % refers to the signal ratio)
How it was run: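 Wild-type CHO-K1 cells, plated overnight, exposed 3hr at 37C to 15 concentrations (0.76% DMSO final). Lysed, then HTRF anti-pH2AX (S139) cryptate and anti-H2AX-d2 antibodies, 24 hr room temperature; 665/620 nm emission read.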

[3] = qHTS assay to identify small molecule agonists of the hypoxia (HIF-1) signaling pathway (AID 1224846; active = well fitted activation curve with a large enough effect in the signal ratio in the repeat runs, not every such curve was filed as active; the % refers to the signal ratio)
How it was run: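 Compounds added to ME-180 cells carrying hypoxia-response-element beta-lactamase reporter (0.5% dialyzed FBS, 5 h preplating), 17 h at 37C; agonist activity detected by CCF4-AM B/G FRET read-out.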

[4] = qHTS assay to identify small molecule agonists of H2AX - cell viability counter screen (AID 1224847; calls by dose curve; also: top concentration of the series differs between compounds; nearly all actives have a fitted effect of over 30% in size)
How it was run: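 Compounds tested at 15 concentrations were incubated 3 hr at 37C with wild-type CHO-K1 cells; cellular ATP-based luminescence (CellTiter-Glo) indicated viability.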

[5] = qHTS assay to identify small molecule antagonists of the estrogen related receptor (ERR) signaling pathway from Tox21 library (AID 1224848); also: nearly all actives have a fitted effect of over 50% in size
How it was run: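 Compounds dissolved in DMSO are pin-transferred onto ERR reporter cells (2,000 per well) that have settled for 6 h at 37 C. Plates then incubate 18 h at 37 C before ONE-Glo luciferase reagent and a luminescence read 30 min later.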

[6] = qHTS assay to identify small molecule agonists of the estrogen related receptor (ERR) signaling pathway from Tox21 library (AID 1224849; calls by dose curve; also: nearly all actives have a fitted effect of over 15% in size); settings: ERR reporter cell line, ONE-Glo luciferase, 18 h
How it was run: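 Luminescent agonist read-out (One-Glo, 30-minute room-temperature incubation) following 18-hour compound treatment at 37 C of the ERR cell line, which had been plated 6 hours before dosing.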

[7] = qHTS RealTime-Glo MT Cell Viability Assay in HepG2 cells - 24 hour (AID 1224867); also: nearly all actives have a fitted effect of over 50% in size
How it was run: (§1)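 Real-time, nonlytic viability: 600 HepG2 cells/well mixed with NanoLuc enzyme plus prosubstrate; 5 h settle, compound (DMSO) added by pintool; luminescence monitored over 40 h at 37 C.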

[8] = qHTS RealTime-Glo MT Cell Viability Assay in HEK293 cells - 32 hour (AID 1224868); also: top concentration of the series differs between compounds; nearly all actives have a fitted effect of over 50% in size
How it was run: (§2)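 Cells + reagent dispensed (600 cells/well, HEK293) → 5 h at 37 C/5% CO2 → 23 nL compound in DMSO pinned → 40 h at 37 C → luminescence read at 0, 8, 16, 24, 32, 40 h.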

[9] = A CellTox Green Cytotoxicity Assay to monitor cytotoxicity in HEK293 cells - 0 hour (AID 1224869); also: nearly all actives have a fitted effect of over 50% in size
How it was run: (§3)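 Fluorescence from a DNA-binding dye excluded by viable cells was measured repeatedly in the same HEK293 wells (600 cells/well) during continuous compound exposure at 37 C. Each assay gives one read point: 0, 8, 16, 24, 32 or 40 h.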

[10] = qHTS RealTime-Glo MT Cell Viability Assay in HepG2 cells - 40 hour (AID 1224870); also: nearly all actives have a fitted effect of over 50% in size; also: potency is read from the fitted curve at half-maximal effect
How it was run: (§4)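 HepG2 cells (600/well) mixed with RealTime-Glo MT reagent, settled 5 h at 37 C/5% CO2 before compound addition. Nonlytic NanoLuc luminescence from viable-cell prosubstrate reduction read repeatedly during 40 h treatment at 37 C.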

[11] = qHTS RealTime-Glo MT Cell Viability Assay in HEK293 cells - 16 hour (AID 1224872)
How it was run: as §2

[12] = qHTS RealTime-Glo MT Cell Viability Assay in HepG2 cells - 8 hour (AID 1224873); also: nearly all actives have a fitted effect of over 55% in size
How it was run: as §4

[13] = qHTS RealTime-Glo MT Cell Viability Assay in HEK293 cells - 40 hour (AID 1224874); settings: RealTime-Glo luminescence; max response: stronger effect = lower value; also: nearly all actives have a fitted effect of over 50% in size
How it was run: (§5)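 Luminescence, which tracks viable cell number through reduction of the prosubstrate to a NanoLuc substrate, was read over continuous 37 C culture. Cells (600/well) were premixed with reagent and rested 5 h before 23 nL of compound in DMSO was pinned.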

[14] = A CellTox Green Cytotoxicity Assay to monitor cytotoxicity in HEK293 cells - 24 hour (AID 1224875); also: nearly all actives have a fitted effect of over 45% in size
How it was run: as §3

[15] = A CellTox Green Cytotoxicity Assay to monitor cytotoxicity in HepG2 cells - 16 hour (AID 1224876); also: nearly all actives have a fitted effect of over 45% in size
How it was run: (§6)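 Real-time cytotoxicity: fluorescence of a cell-impermeant cyanine dye binding DNA of dead HepG2 cells, measured repeatedly (0–40 h) during compound exposure at 37 C. Cells seeded 600/well with reagent, dosed after 5 h.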

[16] = qHTS RealTime-Glo MT Cell Viability Assay in HepG2 cells - 32 hour (AID 1224877); also: nearly all actives have a fitted effect of over 55% in size; also: potency is read from the fitted curve at half-maximal effect
How it was run: as §1

[17] = A CellTox Green Cytotoxicity Assay to monitor cytotoxicity in HepG2 cells - 24 hour (AID 1224878); also: nearly all actives have a fitted effect of over 45% in size
How it was run: as §6

[18] = A CellTox Green Cytotoxicity Assay to monitor cytotoxicity in HepG2 cells - 40 hour (AID 1224879); also: nearly all actives have a fitted effect of over 40% in size
How it was run: as §6

[19] = qHTS RealTime-Glo MT Cell Viability Assay in HEK293 cells - 0 hour (AID 1224880); also: top concentration of the series differs between compounds; nearly all actives have a fitted effect of over 45% in size
How it was run: as §5

[20] = A CellTox Green Cytotoxicity Assay to monitor cytotoxicity in HEK293 cells - 40 hour (AID 1224871); also: nearly all actives have a fitted effect of over 45% in size
How it was run: as §3
% is scaled to controls: 0 for no effect and ±100 for the full control effect.

CC1=CC(C)(C)Nc2ccccc21
inactive: Potency [1] | Potency [2] | outcome [3] | Potency [4] | Potency [5] | activity change, positive = activation ([6]; at 92.4 µM (top of the series)) 1.56% and -18.3% | Potency [7] | Potency [8] | Potency [9] | Potency [10] | Potency [11] | Potency [12] | max response [13] 5.64% and -19.8% | Potency [14] | Potency [15] | Potency [16] | Potency [17] | Potency [18] | Potency [19]

[Na+]
inactive: Potency [1] | Potency [2] | outcome [3] | Potency [4] | Potency [7] | Potency [8] | Potency [9] | Potency [20] | Potency [11] | max response [13] 3.11% and 3.69% | Potency [14] | Potency [15] | Potency [17] | Potency [18] | Potency [19]
inactive and 38.9 µM (active): Potency [10]
inactive and 49 µM (active): Potency [16]

CN(C)C
inactive: Potency [1] | Potency [2] | outcome [3] | Potency [4] | Potency [7] | Potency [8] | Potency [9] | Potency [10] | Potency [20] | Potency [11] | Potency [12] | max response [13] 3.08% and -9.36% | Potency [14] | Potency [15] | Potency [16] | Potency [17] | Potency [18]

c1ccc2c(c1)ccc1ncccc12
inactive: Potency [1] | Potency [2] | outcome [3] | Potency [4] | Potency [5] | activity change, positive = activation ([6]; at 92.4 µM (top of the series)) -5.44% | Potency [7] | Potency [8] | Potency [9] | Potency [10] | Potency [20] | Potency [11] | Potency [12] | max response [13] -12% and -17.1% | Potency [14] | Potency [15] | Potency [16] | Potency [17] | Potency [18]

Oc1c(Cl)ccc(Cl)c1Cl
inactive: Potency [1] | Potency [2] | outcome [3] | Potency [4] | Potency [5] | activity change, positive = activation ([6]; at 92.4 µM (top of the series)) 1.41% and -6.03% | Potency [7] | Potency [9] | Potency [10] | Potency [20] | Potency [11] | Potency [12] | max response [13] -14% and -18.1% | Potency [14] | Potency [15] | Potency [16] | Potency [17] | Potency [18]

c1ccc2ncccc2c1
inactive: Potency [1] | Potency [2] | outcome [3] | Potency [4] | Potency [7] | Potency [8] | Potency [9] | Potency [10] | Potency [20] | Potency [11] | Potency [12] | max response [13] -2.01% and 11.7% | Potency [14] | Potency [15] | Potency [16] | Potency [18]

Cc1ccc2c(c1)C(=O)OC2=O
inactive: Potency [1] | Potency [2] | outcome [3] | Potency [4] | Potency [7] | Potency [8] | Potency [9] | Potency [10] | Potency [20] | Potency [11] | max response [13] 5.67% and 0.571% | Potency [14] | Potency [15] | Potency [16] | Potency [18]

Cc1ccc(N)c([N+](=O)[O-])c1
inactive: Potency [1] | Potency [2] | outcome [3] | Potency [4] | Potency [7] | Potency [9] | Potency [10] | Potency [20] | Potency [11] | Potency [12] | max response [13] 2.67% and 2.77% | Potency [14] | Potency [15] | Potency [16] | Potency [17] | Potency [18]

Cc1ccc(S(=O)(=O)NCl)cc1
inactive: Potency [1] | Potency [2] | outcome [3] | Potency [4] | Potency [5] | activity change, positive = activation ([6]; at 92.4 µM (top of the series)) 5.11% and 6.95% | Potency [7] | Potency [8] | Potency [9] | Potency [10] | Potency [20] | Potency [11] | Potency [12] | max response [13] 4.42% and 3.53% | Potency [14] | Potency [15] | Potency [16] | Potency [18] | Potency [19]

CC1(C)C(C=C(Cl)Cl)C1C(=O)OCc1cccc(Oc2ccccc2)c1 (stereo not drawn)
inactive: Potency [1] | Potency [2] | outcome [3] | Potency [4] | Potency [7] | Potency [8] | Potency [9] | Potency [10] | Potency [20] | Potency [11] | max response [13] -20.8% and -17.3% | Potency [14] | Potency [15] | Potency [16] | Potency [18] | Potency [19]

C[C@]12C=CC(=O)C=C1CC[C@H]1[C@@H]3C[C@@H](O)[C@](O)(C(=O)CO)[C@@]3(C)C[C@H](O)[C@@]12F
inactive: Potency [1] | Potency [2] | outcome [3] | Potency [4] | Potency [5] | activity change, positive = activation ([6]; at 42.5 µM (top of the series)) 2.12% | activity change, positive = activation ([6]; at 92.4 µM (top of the series)) -0.443% | Potency [7] | Potency [8] | Potency [9] | Potency [10] | Potency [20] | Potency [11] | max response [13] 1.25% and 4.53% | Potency [14] | Potency [15] | Potency [16] | Potency [17] | Potency [18]

COC(=O)c1ccc(C)cc1
inactive: Potency [1] | Potency [2] | outcome [3] | Potency [4] | Potency [7] | Potency [8] | Potency [9] | Potency [10] | Potency [20] | Potency [11] | Potency [12] | max response [13] 1.02% and 6.36% | Potency [14] | Potency [15] | Potency [16] | Potency [18] | Potency [19]
